Source: PMC4336329 (PLoS ONE, 2015)
Out of some 310,000 compounds screened, about 2,200 (0.71%) showed an effect of 50% or more. Effects have a minus sign here. This is one part of a sample in which strong results are shown more often than they occur.

biological target: human ether-à-go-go-related gene (hERG) potassium channel (human, UniProt Q12809); assay: primary screen, population patch clamp on CHO cells stably expressing hERG; higher = less effect of the substance
Sequence (Q12809 whole entry, looked up): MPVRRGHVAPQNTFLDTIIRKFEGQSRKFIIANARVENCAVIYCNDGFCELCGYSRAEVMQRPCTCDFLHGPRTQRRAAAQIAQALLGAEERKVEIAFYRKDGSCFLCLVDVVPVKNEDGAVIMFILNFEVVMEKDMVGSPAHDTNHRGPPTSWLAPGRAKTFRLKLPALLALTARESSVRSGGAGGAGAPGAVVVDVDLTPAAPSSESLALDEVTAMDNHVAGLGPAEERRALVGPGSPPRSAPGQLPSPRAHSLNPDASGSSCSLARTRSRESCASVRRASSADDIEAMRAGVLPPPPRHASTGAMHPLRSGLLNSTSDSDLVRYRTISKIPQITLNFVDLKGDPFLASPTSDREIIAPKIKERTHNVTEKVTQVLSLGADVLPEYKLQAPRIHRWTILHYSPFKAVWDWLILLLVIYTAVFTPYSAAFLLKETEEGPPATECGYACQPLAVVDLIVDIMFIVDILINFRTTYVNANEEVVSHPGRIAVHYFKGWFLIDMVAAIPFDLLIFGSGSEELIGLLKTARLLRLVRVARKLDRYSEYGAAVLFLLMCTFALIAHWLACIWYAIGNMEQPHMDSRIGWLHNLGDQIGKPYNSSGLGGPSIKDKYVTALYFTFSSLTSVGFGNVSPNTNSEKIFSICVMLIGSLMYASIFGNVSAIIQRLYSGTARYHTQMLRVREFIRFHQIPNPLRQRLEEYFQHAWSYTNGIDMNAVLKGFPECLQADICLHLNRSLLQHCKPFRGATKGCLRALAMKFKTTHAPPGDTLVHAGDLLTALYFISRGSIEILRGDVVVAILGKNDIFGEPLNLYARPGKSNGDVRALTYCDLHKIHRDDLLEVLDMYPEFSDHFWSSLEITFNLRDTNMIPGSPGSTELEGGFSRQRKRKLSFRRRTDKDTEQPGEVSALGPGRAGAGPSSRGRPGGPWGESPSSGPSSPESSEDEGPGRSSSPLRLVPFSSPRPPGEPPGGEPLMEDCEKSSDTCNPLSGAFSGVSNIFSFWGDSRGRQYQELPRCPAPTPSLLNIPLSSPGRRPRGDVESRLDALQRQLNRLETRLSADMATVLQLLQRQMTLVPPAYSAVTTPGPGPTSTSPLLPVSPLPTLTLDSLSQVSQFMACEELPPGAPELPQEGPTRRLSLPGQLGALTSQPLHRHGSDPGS

| SMILES | hERG current change (%, negative = inhibition) at 1uM |
| --- | --- |
| CCOC(=O)C1CCCN(Cc2nc(N)nc(Nc3ccc(OC)cc3)n2)C1 (stereo not shown) | -67.8% |
| Cc1ccc(N2C(=O)C3C4CC(=O)C(c5ccccc54)C3C2=O)cc1 (stereo not shown) | 4.46% |
| COc1cc(NC(=S)NC(=O)c2ccccc2F)ccc1NC(=O)c1ccco1 | 7.37% |
| COc1ccc(CN2CCC(C(=O)N3CCN(c4ccccc4F)CC3)CC2)cc1OC | 3.9% |
| COc1cccc(NC(=O)NCCCCc2ccccc2)c1 | -0.169% |
| O=C(/C=C/c1ccccc1O)c1ccc(Cl)cc1 | 9.95% |
| Cc1ccc(OCCNS(=O)(=O)c2ccc(N3CCCC3=O)cc2)cc1 | 7.63% |
| COc1ccccc1/C=C(/NC(=O)c1ccccc1)C(=O)NCCCn1ccnc1 | 13.6% |
| Cc1ccc(CN2CCN(Cc3cccn3-c3ccccn3)CC2CCO)cc1 (stereo not shown) | -82.4% |
| O=C(NCCc1nc2ccccc2[nH]1)/C(=C/c1ccc2c(c1)OCO2)NC(=O)c1ccc(Cl)cc1Cl | -73.9% |
| CC1CCN(CCCOc2ccc(OCc3ccccc3)cc2)CC1.O=C(O)C(=O)O | -14.1% |
| CCCCN(C)C(=O)C1CCN(Cc2cccc(OCc3ccccc3)c2)CC1.O=C(O)C(=O)O | -35.6% |
| COc1cccc(OCC(O)CN2CCN(c3ccc(Cl)cc3)CC2)c1 (stereo not shown) | -14.1% |
| CCOC(=O)Cn1nnnc1C(CC)N(Cc1ccccc1)Cc1cc2cc(C)ccc2[nH]c1=O (stereo not shown) | -2.05% |
| CCOC(=O)COc1ccc(N)cc1CC(NC(C)=O)(C(=O)OCC)C(=O)OCC | -69.6% |
| COc1ccc(CN(C(=O)CN2C(=O)c3ccccc3S2(=O)=O)C(C(=O)NCC2CCCO2)c2ccncc2)cc1 (stereo not shown) | 0.0687% |
| Cc1csc(NC(=O)CCCc2cccs2)n1 | 1.69% |
| CCN1CCN(c2c(Cl)cccc2NC(=O)c2ccco2)CC1 | -70.7% |
| O=C(Cc1ccccc1)N1CCC2(CC1)NCCc1[nH]cnc12 | 20.4% |
| COC(=O)c1ccc(S(=O)(=O)NCCSc2nnc3c4ccccc4n(C)c3n2)cc1 | 1.09% |
| CC(Oc1ccccc1)C(=O)Nc1ccc(S(=O)(=O)N2CCCC2)cc1 (stereo not shown) | 16.8% |
| Cc1cccc(OCC(=O)Nc2ccc(S(=O)(=O)Nc3ccccn3)cc2)c1 | 17.3% |
| Cc1cc2cc3c(=O)[nH]c(=O)[nH]c3nc2cc1C | 12.1% |

| SMILES | hERG current change (%, negative = inhibition) at 1uM |
| --- | --- |
| COCCCn1c(=NC(=O)c2ccncc2)c(C#N)cc2c(=O)n3cccc(C)c3nc21 | -53.3% |
| Cc1ccc(Nc2nc(N)nc(CN3CCN(C(=O)c4ccco4)CC3)n2)cc1Cl | -54.1% |
| CCOC(=O)c1c(CN(CC)CC)n(C)c2cc(Br)c(O)cc12.Cl | -45% |
| COC(=O)C(C(=O)Nc1cccc(Cl)c1C)C1CCCC1 (stereo not shown) | 5.04% |
| CCc1c(C)nc2ncnn2c1NCc1cccs1 | 6.69% |
| O=C(Nc1ccccn1)c1cc2ccccc2o1 | 9.79% |
| CC(NC(=O)C(=O)NCCN1CCN(C(=O)c2ccc([N+](=O)[O-])cc2)CC1)c1ccccc1 (stereo not shown) | -67.8% |
| Cc1cccc(CN2CCC(C(=O)Nc3cccc(-c4cccc(F)c4)c3)CC2)n1 | -66.1% |
| COCCN(CCOC)S(=O)(=O)c1ccc(C(=O)NC2CCN(Cc3ccccc3)CC2)cc1.Cl | -1.24% |
| CCOc1ccc(N2C(=O)CC(n3nc(C)cc3C)C2=O)cc1 (stereo not shown) | 3.53% |
| COc1ccc(S(=O)(=O)NCC2CCCN(Cc3ccc(O)cc3)C2)cc1 (stereo not shown) | -12.2% |
| CCC(=O)N1CCN(c2nc(C)nc3sc(C)c(C)c23)CC1 | -54% |
| CN1CCN(NC(=O)c2ccccc2F)CC1 | 11.7% |
| CCOC(=O)C1CCN(S(=O)(=O)c2ccc3[nH]c(=O)ccc3c2)CC1 | -2.48% |
| CC12CCC(=O)N1C(C(=O)Nc1cc(C(F)(F)F)ccc1N1CCOCC1)CS2 (stereo not shown) | 10.5% |
| CC1CN(C(=O)Nc2ccc(F)cc2F)CC(C)O1 (stereo not shown) | -1.61% |
| Cc1ccc(C(=O)N/C(=C\c2ccc(-c3ccccc3[N+](=O)[O-])o2)C(=O)NCCN(C)C)cc1 | -29.7% |
| CC(C)n1c(O)c(N=Nc2ccc(Cl)nn2)c2ccccc21 | 10.7% |
| COc1ccc(NC(=O)NCCCN2CCN(c3cc(C)ccc3C)CC2)cc1 | -80.4% |
| Cc1ccc(Cl)cc1N1CCN(C(=O)Cc2c(C(=O)O)[nH]c3ccc(Cl)cc23)CC1 | 22.4% |
| O=c1cc(CN2CCN(S(=O)(=O)/C=C/c3ccccc3)CC2)c2ccc(O)cc2o1 | -29.8% |
| N#C/C(=C1\CCCN1)c1ccc2ccccc2n1 | 8.93% |
| O=P1(O)C=C(c2ccccc2)OC(c2ccccc2)=C1 | 14.1% |

| SMILES | hERG current change (%, negative = inhibition) at 1uM |
| --- | --- |
| Cc1ccc(C(=O)c2coc3ccc(O)c(CN(C)C)c23)cc1.Cl | -16.2% |
| Cc1ccc(-c2cc(-c3ccc(C)cc3)[n+](-c3ccccc3)c(-c3ccc(C)cc3)c2)cc1.[O-][Cl+3]([O-])([O-])[O-] | -77.3% |
| OC(CN1CCN(Cc2ccccc2)CC1)c1ccccc1 (stereo not shown) | 0.933% |
| CCCNCc1cc(Br)ccc1OCC(=O)NCCc1ccccc1 | -10.7% |
| Cc1cccn2c(=O)c3cc(C(=O)NCc4ccco4)c(=N)n(CCc4ccccc4)c3nc12 | -82.2% |
| CCCCCn1c(=N)n(CC(O)COc2ccccc2OC)c2ccccc21.Cl (stereo not shown) | -86.3% |
| O=C(CN(Cc1ccccc1)S(=O)(=O)c1ccc(F)cc1)NCc1ccncc1 | -9.19% |
| O=C(O)c1ccccc1-c1ccccc1C(=O)NCc1ccco1 | 13% |
| Cc1ccccc1Nc1nc(N)nc(CSc2nc3ccccc3c(=O)n2C)n1 | 9.44% |
| CCOc1ccc(N2CC(C(=O)N3CCc4ccccc4C3)CC2=O)cc1 (stereo not shown) | -67.1% |
| CCOc1ccc(OCCN2CCCCC2)cc1.O=C(O)C(=O)O | -4.9% |
| CN(C)S(=O)(=O)N1CCN(c2cc(Cl)ccc2Cl)CC1 | 16.5% |
| CN(C(=O)c1ccc(S(=O)(=O)N2CCCCC2)cc1)C1CCS(=O)(=O)C1 (stereo not shown) | -3.22% |
| Cc1cccc(NC(=O)CN2CCN(CC(=O)NCc3ccc(Cl)cc3Cl)CC2)c1C | 4.8% |
| NC(=O)c1c(NC(=O)Cn2cc([N+](=O)[O-])cn2)sc2c1CCCC2 | 2.68% |
| O=S(=O)(c1ccc(=S)[nH]c1)N1CCCCC1 | 16.8% |
| Cc1cccn2c(=O)c3cc(C#N)c(=NC(=O)c4cccs4)n(CC(C)C)c3nc12 | 7.98% |
| Cl.O=C(CN1C2=NCCCN2c2ccccc21)c1ccc(Cl)cc1Cl | -82.1% |
| COc1ccc(F)c(CN2CCCC(CO)(Cc3cccc(Cl)c3)C2)c1 (stereo not shown) | 11.8% |
| O=C(C1CCCN(S(=O)(=O)c2cccc3cccnc23)C1)N1CCN(c2ccc(F)cc2)CC1 (stereo not shown) | -50.1% |
| COc1cc(/C=N/NC(=O)C2CCN(CC(O)COCc3ccccc3)CC2)ccc1O (stereo not shown) | -63.6% |
| Cc1ccc(Cn2nnc3c(=O)[nH]c(C4CCCN(C(=O)Nc5ccc(F)cc5F)C4)nc32)cc1 (stereo not shown) | 13.8% |
| COc1ccc(COC(=O)c2ccc(C)c(S(=O)(=O)N3CCOCC3)c2)cc1F | 16% |

| SMILES | hERG current change (%, negative = inhibition) at 1uM |
| --- | --- |
| NC(=O)CCCn1c(C(=O)c2cc(Cl)c(N)c(Cl)c2)c2ccc(C(F)(F)F)cc2[n+]1[O-] | 5.14% |
| Cc1ccccc1C(=O)Nc1ccnn1C1CCN(CCCc2ccccc2)CC1 | -84.5% |
| C=CCc1cccc2cc(C(=O)Nc3ccc(F)cc3)c(=O)oc12 | 6.28% |
| O=C1NCCN(Cc2cccc(Oc3ccccc3)c2)C1CC(=O)N1CCCO1 (stereo not shown) | 12.1% |
| Cc1nc(N2CCN(S(=O)(=O)c3ccccc3)CC2)c2cc(-c3ccccc3)sc2n1 | 2.54% |
| CCN(CC)CCNC(=O)c1ccc(NC(=O)c2ccc(Cl)c(S(=O)(=O)N3CCCCCC3)c2)cc1.Cl | 1.9% |
| O=C(Nc1c2c(nn1-c1ccc([N+](=O)[O-])cc1)CS(=O)(=O)C2)c1ccco1 | -24.1% |
| O=C(O)C(=O)O.c1ccc(-c2ccccc2OCCCCN2CCCCCC2)cc1 | -48.2% |
| Cc1c(CN(C)C)c2c(n1Cc1ccccc1)C(=O)c1ccccc1-2.Cl | -79% |
| Cc1cc(Br)ccc1OCCOCCN1CCCC1.O=C(O)C(=O)O | -9.41% |
| CCCCCCCCCCCCCCCC[n+]1cccc2ccccc21.[I-] | -23% |
| Cc1oc(-c2ccccc2F)nc1CN1CCC(C(=O)NCc2ccco2)CC1 | -9.53% |
| Cc1ccc([N+](=O)[O-])c(OCCN2CCC(Cc3ccccc3)CC2)c1.O=C(O)C(=O)O | -25.9% |
| CCCCCn1c(=O)c(C(=O)c2ccccc2)nc2ccccc21 | -52.5% |
| CCOc1cc(C(=O)NC(C)c2ccncc2)cc(OCC)c1OCC (stereo not shown) | -1.97% |
| CC(=O)N1CCN(c2ccccc2NC(=O)c2ccc(-c3cccc([N+](=O)[O-])c3)o2)CC1 | -81.6% |
| O=C1c2ccccc2C(=O)N1OCc1ccc(Cl)cc1 | 8.72% |
| CCCC(=O)Nc1nc2c(C)c(Cl)ccc2s1 | 6.64% |
| COc1cccc(CN2CCN(Cc3nc(C(C)C)cs3)CC2CCO)c1 (stereo not shown) | -20% |
| O=C(/C=C/c1cccc(F)c1)N1CCN(c2ccccn2)CC1 | -68.4% |
| COc1cc(Cl)c(C)cc1NC(=O)COc1ccccc1[N+](=O)[O-] | -2.79% |
| c1ccc(Cn2c(CNc3nc4ccccc4n3CCN3CCCCC3)nc3ccccc32)cc1 | -5.91% |
